Experimental findings from PubChem BioAssay (NCI) are described below.

About 79,000 compounds went through this panel and 15% of them were active in at least one assay; those are over-represented in the sample as a whole. Unmarked numbers belong to inactive results. Active and inactive are the calls of the source. Rule as the data show it: active = growth inhibition above about 70%; inactive = the rest.

Experiment [1] in a line: NCI Yeast Anticancer Drug Screen. Data for the rad50 strain (AID 155).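 Also: 0% = growth of vehicle-only cultures of the same strain.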 Conditions: S. cerevisiae rad50 strain growth inhibition, hits give high values. The essentials: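 Inhibition values express reduced yeast growth in compound-treated cultures relative to vehicle-treated controls.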
Experiment [2] in a line: NCI Yeast Anticancer Drug Screen. Data for the mec2-1 strain (AID 157). Conditions: S. cerevisiae mec2-1 strain, hits give high values. The gist of the method: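 Readout is yeast growth inhibition, normalised to vehicle-treated controls, in the mec2-1 strain exposed to compound.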
Experiment [3] can be described thus: NCI Yeast Anticancer Drug Screen. Data for the sgs1 mgt1 strain (AID 161).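 Also: 0% = growth of cultures given vehicle only.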 To be noted: S. cerevisiae sgs1 mgt1 strain, hits give high values. The essentials: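 Growth of a repair-deficient yeast mutant was monitored after compound treatment and expressed as inhibition relative to vehicle-treated cultures.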
A short description of experiment [4]: NCI Yeast Anticancer Drug Screen. Data for the cln2 rad14 strain (AID 165).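 Also: 0% = growth equal to vehicle treated cultures.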 To be noted: S. cerevisiae cln2 rad14 strain, hits give high values. The gist of the method: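 Relative to vehicle controls, growth inhibition of compound-treated cln2 rad14 yeast was recorded.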
Experiment [5] can be described thus: NCI Yeast Anticancer Drug Screen. Data for the bub3 strain (AID 167). To be noted: S. cerevisiae bub3 mutant strain, hits give high values. The essentials:
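Steps: expose the mutant yeast strain to compound; grow alongside vehicle-treated cultures; measure growth; express inhibition against the vehicle cultures.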

Experiment [6] in a line: NCI Yeast Anticancer Drug Screen. Data for the mlh1 rad18 strain (AID 175). Conditions: S. cerevisiae mlh1 rad18 strain growth inhibition, hits give high values. The essentials: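 Test agents were incubated with a yeast strain of defined genotype (DNA damage repair defect). Inhibition of growth was derived by comparison with vehicle-exposed cultures.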
Where [7] appears, read: at 5.0 µM (retest, dose inferred, filed as 0.5).
Setting [8] is: at 50.0 µM (retest, dose inferred, filed as 5.0).

Regarding `Cc1nc(C(N)=S)sc1C(=O)C/C(=N/N)C(=O)Nc1cccc(Cl)c1C`, the growth inhibition in experiment [1] (setting [7]) is 8%; in experiment [1] (setting [8]), 24%; in experiment [1] (at 50.0 µM), 26.1%; in experiment [2] (setting [7]), -5%; in experiment [2] (setting [8]) it was 14%; in experiment [2] (at 50.0 µM), 29.6%. For the same compound, the growth inhibition in experiment [3] (setting [7]) was -7%; in experiment [3] (setting [8]), 23%; in experiment [3] (at 50.0 µM), -4.95%; in experiment [4] (setting [7]), -28%; in experiment [4] (setting [8]) it was -15%; in experiment [4] (at 50.0 µM), -15.2%. For the same compound, the growth inhibition in experiment [5] (setting [7]) is 5%; in experiment [5] (setting [8]), 23%; in experiment [5] (at 50.0 µM) it was 6.25%; in experiment [6] (setting [7]), 11%; in experiment [6] (setting [8]), 7%; in experiment [6] (at 50.0 µM), 37.1%.

As to `Nc1ccc2c(c1)CCc1ccccc1-2`, the growth inhibition in experiment [1] (setting [7]) was 1%; in experiment [1] (setting [8]) it was 40%; in experiment [1] (at 50.0 µM) it was 83.3% (active); in experiment [2] (setting [7]), -27%; in experiment [2] (setting [8]) it was 10%; in experiment [2] (at 50.0 µM) it was 43.6%. Also, the growth inhibition in experiment [3] (setting [7]) was 2%; in experiment [3] (setting [8]), 52%; in experiment [3] (at 50.0 µM) it was 89.8% (active); in experiment [4] (setting [7]) it was -5%; in experiment [4] (setting [8]), 8%; in experiment [4] (at 50.0 µM), 50.4%. The growth inhibition in experiment [5] (setting [7]) was -7%; in experiment [5] (setting [8]), 65%; in experiment [5] (at 50.0 µM), 81.5% (active).

Turning to `Nc1ccc2nnnn2c1`, the growth inhibition in experiment [1] (setting [7]) is 0%; in experiment [1] (setting [8]), 72% (active); in experiment [1] (at 50.0 µM), 24.5%; in experiment [2] (setting [7]), -2%; in experiment [2] (setting [8]), 19%; in experiment [2] (at 50.0 µM), 38%. The growth inhibition is 9% in experiment [3] (setting [7]); 76% (active) in experiment [3] (setting [8]); 46.8% in experiment [3] (at 50.0 µM); 3% in experiment [4] (setting [7]); 27% in experiment [4] (setting [8]); 31.2% in experiment [4] (at 50.0 µM). Besides, the growth inhibition in experiment [5] (setting [7]) was 10%; in experiment [5] (setting [8]), 78% (active); in experiment [5] (at 50.0 µM) it was 5.8%; in experiment [6] (setting [7]), 14%; in experiment [6] (setting [8]) it was 91% (active); in experiment [6] (at 50.0 µM) it was 70.5% (active).

Regarding `CC(C)C[NH-].CC(C)C[NH-].[Cl][Pt+2]([Cl])([Cl])[Cl]`, the growth inhibition in experiment [1] (setting [7]) was 72% (active); in experiment [1] (setting [8]), 98% (active); in experiment [1] (at 50.0 µM), 85.2% (active); in experiment [2] (setting [7]) it was 46%; in experiment [2] (setting [8]), 99% (active); in experiment [2] (at 50.0 µM), 91.5% (active). For the same compound, the growth inhibition in experiment [3] (setting [7]) was 70% (active); in experiment [3] (setting [8]), 99% (active); in experiment [3] (at 50.0 µM), 89.2% (active); in experiment [4] (setting [7]), 53%; in experiment [4] (setting [8]), 99% (active); in experiment [4] (at 50.0 µM), 83.5% (active). Also, the growth inhibition is 70% (active) in experiment [5] (setting [7]), 99% (active) in experiment [5] (setting [8]) and 89.5% (active) in experiment [5] (at 50.0 µM).

Turning to `c1ccc([P+](CCCCCC[P+](c2ccccc2)(c2ccccc2)c2ccccc2)(c2ccccc2)c2ccccc2)cc1`, the growth inhibition was 61% in experiment [1] (setting [7]); 85% (active) in experiment [1] (setting [8]); 81.7% (active) in experiment [1] (at 50.0 µM); 46% in experiment [2] (setting [7]); 94% (active) in experiment [2] (setting [8]); 84.8% (active) in experiment [2] (at 50.0 µM). In addition, the growth inhibition is 38% in experiment [3] (setting [7]); 97% (active) in experiment [3] (setting [8]); 83.3% (active) in experiment [3] (at 50.0 µM); 36% in experiment [4] (setting [7]); 68% in experiment [4] (setting [8]); 78.2% (active) in experiment [4] (at 50.0 µM). For the same compound, the growth inhibition was 43% in experiment [5] (setting [7]); 77% (active) in experiment [5] (setting [8]); 86.6% (active) in experiment [5] (at 50.0 µM); 52% in experiment [6] (setting [7]); 94% (active) in experiment [6] (setting [8]); 81.7% (active) in experiment [6] (at 50.0 µM).

In the case of `O=S1(=O)CC2C1C1(Cl)OC2(Cl)c2ccccc21` (stereo not drawn), the growth inhibition is 2% in experiment [1] (setting [7]); 13% in experiment [1] (setting [8]); 75.2% (active) in experiment [1] (at 50.0 µM); 16% in experiment [2] (setting [7]); 9% in experiment [2] (setting [8]); -9.25% in experiment [2] (at 50.0 µM). The growth inhibition in experiment [3] (setting [7]) was 2%; in experiment [3] (setting [8]), 6%; in experiment [3] (at 50.0 µM), 31.1%; in experiment [4] (setting [7]), -45%; in experiment [4] (setting [8]) it was 17%; in experiment [4] (at 50.0 µM), -1.65%. For the same compound, the growth inhibition in experiment [5] (setting [7]) is -3%; in experiment [5] (setting [8]), -9%; in experiment [5] (at 50.0 µM), 21.4%; in experiment [6] (setting [7]), 1%; in experiment [6] (setting [8]) it was 1%; in experiment [6] (at 50.0 µM), 27.6%.

`OCc1ccc2c(c1)CC1(C2)Cc2cc3c(cc2C1O)CCC3` (stereo not drawn): the growth inhibition in experiment [1] (setting [7]) was 20%; in experiment [1] (setting [8]) it was 41%; in experiment [1] (at 50.0 µM) it was 48.6%; in experiment [2] (setting [7]), 18%; in experiment [2] (setting [8]), 36%; in experiment [2] (at 50.0 µM), 42.4%. The growth inhibition was 3% in experiment [3] (setting [7]); 22% in experiment [3] (setting [8]); 51.8% in experiment [3] (at 50.0 µM); 5% in experiment [4] (setting [7]); 51% in experiment [4] (setting [8]); 47.4% in experiment [4] (at 50.0 µM). Besides, the growth inhibition was 21% in experiment [5] (setting [7]); 59% in experiment [5] (setting [8]); 33.2% in experiment [5] (at 50.0 µM); 20% in experiment [6] (setting [7]); 57% in experiment [6] (setting [8]); 71% (active) in experiment [6] (at 50.0 µM).

For `Nc1ccc(Oc2ccc(-c3ccccc3)cc2)c(Cl)c1`, the growth inhibition in experiment [1] (setting [7]) was 61%; in experiment [1] (setting [8]) it was 97% (active); in experiment [1] (at 50.0 µM), 97.8% (active); in experiment [2] (setting [7]), 61%; in experiment [2] (setting [8]), 98% (active); in experiment [2] (at 50.0 µM) it was 98.3% (active). The growth inhibition in experiment [3] (setting [7]) is 72% (active); in experiment [3] (setting [8]) it was 98% (active); in experiment [3] (at 50.0 µM), 98% (active); in experiment [4] (setting [7]) it was 35%; in experiment [4] (setting [8]) it was 97% (active); in experiment [4] (at 50.0 µM), 96.3% (active). Further, the growth inhibition in experiment [5] (setting [7]) is 78% (active); in experiment [5] (setting [8]) it was 97% (active); in experiment [5] (at 50.0 µM), 98% (active); in experiment [6] (setting [7]), 89% (active); in experiment [6] (setting [8]), 97% (active); in experiment [6] (at 50.0 µM) it was 97.7% (active).

As for `C=CS(=O)(=O)c1ccc(C)cc1`, the growth inhibition in experiment [1] (setting [7]) is 0%; in experiment [1] (setting [8]) it was 49%; in experiment [1] (at 50.0 µM), 84% (active); in experiment [2] (setting [7]), 6%; in experiment [2] (setting [8]) it was 70% (active); in experiment [2] (at 50.0 µM), 78.7% (active). Moreover, the growth inhibition in experiment [3] (setting [7]) was 7%; in experiment [3] (setting [8]) it was 55%; in experiment [3] (at 50.0 µM), 81.4% (active); in experiment [4] (setting [7]), 5%; in experiment [4] (setting [8]), 31%; in experiment [4] (at 50.0 µM), 37.2%. For the same compound, the growth inhibition in experiment [5] (setting [7]) was 4%; in experiment [5] (setting [8]) it was 61%; in experiment [5] (at 50.0 µM), 75.8% (active).

As for `COc1ccc(C(C)c2cc3c(cc2O)OCO3)cc1` (stereo not drawn), the growth inhibition was 7% in experiment [1] (setting [7]); 99% (active) in experiment [1] (setting [8]); 98.5% (active) in experiment [1] (at 50.0 µM); -8% in experiment [2] (setting [7]); 48% in experiment [2] (setting [8]); 98.7% (active) in experiment [2] (at 50.0 µM). Besides, the growth inhibition in experiment [3] (setting [7]) was -3%; in experiment [3] (setting [8]) it was 56%; in experiment [3] (at 50.0 µM), 98.8% (active); in experiment [4] (setting [7]), -23%; in experiment [4] (setting [8]), 58%; in experiment [4] (at 50.0 µM), 97.1% (active). Besides, the growth inhibition in experiment [5] (setting [7]) was -22%; in experiment [5] (setting [8]), 76% (active); in experiment [5] (at 50.0 µM), 98.5% (active).
